Lassa entry inh: Lassa virus entry inhibition. actives 1.2% (n = 300,000). Lassa virus pseudotype entry inhibition, cell reporter. Potency, µM (highest dose often 37.9 µM), without a hit: at the top dose activity change, negative = inhibition, hits mostly inhibitors. AID 540256; calls by dose curve; tested in HEK293 cells; also: potency is read from the fitted curve at half-maximal effect; nearly all actives have a fitted effect of over 50% in size
Marburg entry inh: inhibitors of Marburg virus binding or cell entry; Marburg virus pseudotyped entry inhibition, cell reporter; Potency, µM (doses to about 37.8 µM), without a hit: at the top dose activity change, negative = inhibition, usual class: inhibitors; actives 1.8% (n = 300,000); calls by dose curve; tested in HEK293 cells; also: potency is read from the fitted curve at half-maximal effect
VACV Venus inh: inhibitors of vaccinia virus (Venus reporter) | Vaccinia virus Venus reporter expression, fluorescence | Potency, µM (titrated, usually from 36.5 µM), inactives show at the highest dose activity change, negative = inhibition, hits mostly inhibitors | actives 0.46% (n = 330,000); calls by dose curve; tested in A549 cells; also: potency is read from the fitted curve at half-maximal effect; nearly all actives have a fitted effect of over 30% in size
FMDV antiviral: blocks foot and mouth disease virus. FMDV antiviral cell-based qHTS. Potency, µM (titrated, usually from 57.9 µM), for the others: top-dose activity change, negative = inhibition, usual class: inhibitors. actives 1.2% (n = 410,000); calls by dose curve; tested in HEK293T cells; also: read-out not given here; potency is read from the fitted curve at half-maximal effect; nearly all actives have a fitted effect of over 45% in size
Vaccinia mCherry: vaccinia inhibition (mCherry reporter) | Vaccinia virus mCherry reporter infection, fluorescence | Potency, µM (series often up to 36.5 µM), for inactives: at the highest dose activity change, negative = inhibition, hits mostly inhibitors | actives 0.63% (n = 310,000) | AID 720579; calls by dose curve; tested in A549 cells; also: potency is read from the fitted curve at half-maximal effect; nearly all actives have a fitted effect of over 35% in size
HCMV inh: blocks human cytomegalovirus replication; HFF cells, HCMV-luciferase reporter, 72 h; hits give low values; activity change, negative = inhibition, % at 57.5 µM; AID 1259415; actives 4.5% (n = 410,000); in the data active = activity change below about -60%; inconclusive = no clear call, values can overlap the other calls; inactive = above about -39%
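Cell-based, HFFs, 1000 cells/well, 16 h 37C; cpds in DMSO + HCMV-luc, MOI 1 PFU/cell; 72 h 37C; OneGlo luminescence after 5 min RT; norm. to buffer vs Salinomycin 10uM.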
* = called active by the depositor; i = inactive; ? = inconclusive; . = no result shown; + = active, no number; [ ] = another dose, or the depositor's remark. Hits are enriched below; roughly 6.5% of the tested compounds scored in any of these assays. % is scaled to controls: 0 for no effect and ±100 for the full control effect.

SMILES | Lassa entry inh | Marburg entry inh | VACV Venus inh | FMDV antiviral | Vaccinia mCherry | HCMV inh
CCOC(=O)c1c(C)[nH]c(C)c1C(=O)CSc1nc2ccccc2c(=O)n1-c1ccc(Cl)cc1 | ? | ? | ? | 0.0% | -14.5% | ?
Cc1coc2cc3oc(=O)c(CC(=O)NCc4ccccc4)c(C)c3cc12 | -18.7%[46.1 µM] | -11.4%[46.1 µM] | -18.5% | 40.4% | -20.8% | -29.2
CCN(CC)CCCN1C(=O)C2=C(C1=O)C1N(C)c3ccccc3[C@@]13C[C@@H](CO)N(C(=O)CCC(=O)OC)C3=N2 (stereo partly specified) | ? | 7.1%[14.2 µM] | . | . | . | .
N#CC1=C(SCC(=O)Nc2nccs2)NC(=O)CC1c1ccccc1 (stereo unspecified) | 14.7% | 8.3% | -4.2% | -8.0% | -18.6% | -17.8
CC(C)CNC(=O)Nc1cc(C(=O)NCc2ccc(C(C)C)cc2)ccc1N1CCCC1 | -27.6%[46.1 µM] | . | -5.4% | -11.5% | 1.0% | 19.0
COc1cc(C(=O)Oc2cccc(/C=N/NC(=O)c3cc(C)[nH]n3)c2)cc(OC)c1OC | ? | ? | -2.5% | -1.5% | -20.4% | 32.1
CN1CCN(c2nc3cc(C(F)(F)F)ccc3n3cccc23)CC1 | ? | 8.91µM* | -21.4% | -17.1% | ? | ?
Cc1c(C(=O)N2CCN(c3ccc([N+](=O)[O-])cc3)CC2)sc2ncn(CC(=O)N3CCOCC3)c(=O)c12 | -0.1%[46.1 µM] | ? | -8.5% | -16.1% | -22.4% | -80.4*
C[n+]1ccc(/C=C/c2c[nH]c3ccc(F)cc23)cc1 | . | . | . | ? | . | -96.7*
CC(=O)c1ccc(F)c(-c2cc(C)cc3c2OC(CNC(=O)C(C)n2nc(C)cc2C)C3)c1 (stereo unspecified) | . | . | -1.1% | -16.0% | -20.7% | .
CN(C)c1ccc(N/C=C/C(=O)c2ccccc2)cc1 | 6.51µM* | ? | . | 10µM* | . | 0.4
Cc1cccc(C)c1-n1nnnc1C(c1ccnc2ccccc12)N(CCC#N)Cc1ccccc1 (stereo unspecified) | . | . | -2.9% | ? | -4.8% | ?
Cc1onc(-c2ccccc2)c1C(=O)Nc1ncc([N+](=O)[O-])s1 | ? | ? | ? | ? | ? | -95.5*
COCc1cc(=O)n2[nH]c(C)c(-c3ccc(Cl)cc3)c2n1 | . | . | ? | ? | 10µM* | -14.1
Cc1ccc(C(=O)NC(=S)/C=C2\N(C)c3ccccc3C2(C)C)cc1 | . | -2.2% | . | -26.7% | . | -68.0*
COc1cc(NC(=O)CCCOc2cc(=O)n(C)c3ccccc23)cc(OC)c1OC | -0.6%[46.1 µM] | 11.8%[46.1 µM] | -26.1% | -3.2% | -19.8% | 5.8
O=C(NCc1ccc(F)cc1)C(c1ccc(F)cc1)N(C(=O)c1csnn1)C1CC1 (stereo unspecified) | -1.8%[46.1 µM] | ? | -5.1% | 4.6% | i | 6.1
O=C(c1ccc(F)cc1)c1cn(Cc2ccccc2)c2cc3c(cc2c1=O)OCO3 | 20.3%[46.1 µM] | -7.7%[46.1 µM] | -0.5% | -17.8% | -8.3% | -37.7
CCOc1ccc(OCc2ccc(C(=O)NN=Cc3ccc[nH]3)cc2)cc1 | ? | 0.282µM* | ? | -12.9% | ? | +
COc1ccc(CCNCCC(c2ccccc2)c2ccccc2)cc1OC | . | . | -12.1% | ? | i | 24.0
Nc1ccc(O)c2c1C(=O)c1ccccc1C2=O | 8.3% | 34.1% | 191.8% | -23.9% | 210.4% | -33.9
COC(=O)c1cc(NC2(c3ccccc3)C(=O)c3ccccc3C2=O)cc(C(=O)OC)c1 | -0.6%[46.1 µM] | . | 9.0% | 23.5% | -6.9% | 10.7
COc1ccc(/C=N\NC(=O)c2cccc(F)c2)cc1COc1ccccc1 | -15.6% | ? | -37.2% | -0.3% | -8.9% | -86.5*
Cc1ccc(OCCN2CCN(C(=O)CCC(=O)Nc3nnc(C(C)C)s3)CC2)cc1 | ? | ? | ? | ? | . | -84.0*
CC(=O)Nc1ccc(NC2=C/C(=N/S(=O)(=O)c3cccs3)c3ccccc3C2=O)cc1 | ? | 5.01µM* | 11.2µM* | ? | ? | -100.9*
SMILES | Lassa entry inh | Marburg entry inh | VACV Venus inh | FMDV antiviral | Vaccinia mCherry | HCMV inh
CN(C(=O)Nc1ccccc1)C1CCS(=O)(=O)C1 (stereo unspecified) | 2.9% | 7.2%[46.1 µM] | -8.1% | -2.5% | . | -28.7
COc1cccc(NC(=O)C2CCN(S(=O)(=O)c3c(C)noc3/C=C/c3cccs3)CC2)c1 | -16.8%[46.1 µM] | ? | -16.1% | ? | -12.2% | ?
C=C(CO[C@@H]1C=C[C@@H](c2ccccc2)O[C@@H]1CO)c1ccccc1 | . | -2.0%[14.2 µM] | . | . | . | .
Cc1cccc(N2C(=O)CSC23C(=O)N(Cc2cccc(C(F)(F)F)c2)c2ccccc23)c1 (stereo unspecified) | -19.6%[46.1 µM] | . | -1.5% | ? | -17.2% | -69.7*
O=C(Cc1nc(=O)c2ccccc2s1)Nc1ccccc1 | ? | ? | . | 63.9% | . | -105.6*
C=C1C(=O)O[C@H]2C[C@@H](C)[C@@H]3C=CC(=O)[C@@]3(C)C[C@H]12 | . | . | ? | 25.1µM* | ? | -99.1*
COc1cccc(CNc2nc(NCC3CC3)nc3ccsc23)c1 | . | . | -19.7% | -1.2% | i | -71.3*
CCOc1cccc(/C=C(/C#N)c2nc3ccccc3[nH]2)c1OCC(=O)O | . | . | . | -11.7% | . | -101.3*
O=C(COCc1cc(-c2cccs2)on1)NCc1cccc(Cl)c1 | -0.8%[46.1 µM] | . | -0.4% | -15.9% | -13.3% | 5.6
Cc1cnc(CNc2nc(-c3ccc(N(C)C)cc3)nc3ccccc23)cn1 | . | . | ? | 38.6% | 11.2µM* | .
O=C(N/N=C\c1c(O)ccc2ccccc12)c1ccc(S(=O)(=O)N2CCCCC2)cc1 | ? | 1.26µM* | 0.1% | -11.9% | -9.3% | -103.1*
CCC(=O)Nc1cc2nn(-c3ccc(OC)cc3)nc2cc1C | -27.0% | ? | -8.1% | . | -11.7% | 10.3
Cc1cccc(Nc2nc(OCC#N)nc(N(C)C)n2)c1 | 22.1%[46.1 µM] | -14.4%[46.1 µM] | -16.7% | 0.0% | -19.8% | 37.7
CCCCNC(=S)N(C)/N=C/c1c(F)cccc1F | -19.0% | 3.4% | -7.6% | -3.5% | -15.3% | -89.5*
Cc1nn(-c2ccccc2)c(Cl)c1C(=O)NC1CCCCC1 | -12.8% | -1.8%[46.1 µM] | -21.7% | 10.0% | -15.7% | 9.3
CCCCCC(=O)N1C[C@@H](O)[C@H](n2cc(-c3ccc(F)cc3)nn2)C[C@H]1c1ccc(OC)cc1 | 10.8%[46.1 µM] | . | . | . | . | .
Cc1ccccc1-c1ccc(CN2CCc3nnc(C(NS(C)(=O)=O)C(C)C)n3CC2)cc1 (stereo unspecified) | . | . | -18.0% | -14.6% | -4.1% | .
COc1ccc(NS(=O)(=O)c2ccc(C)c(NC(=O)CN3C(=O)NC4(CCCC4)C3=O)c2)cc1 | . | . | . | 36.3% | . | -66.3*
CNC(=O)Nc1cccc(-c2cc(-c3c(Cl)cccc3Cl)no2)c1 | 3.6%[46.1 µM] | ? | -15.3% | -24.6% | -8.1% | -74.4*
COc1cc(OC)c(NC(=O)c2c(C)oc3nc(C)nc(N4CCOCC4)c23)cc1Cl | ? | . | -10.3% | 10.2% | i | -34.2
C[N+](C)(CCOc1ccccc1)Cc1ccccc1 (tested in a mixture with another compound) | -4.1% | -0.7% | -3.6% | -7.5% | i | 8.0
